Among the data in PubChem BioAssay (NCI) are growth values, retold here.

Common to all, as to test: NCI-60 one-dose screen, 48 h (100 = growth as untreated, 0 = no growth, -100 = all killed)
Settings in all cases: 10 µM unless noted

Experiment [1] deals with SR leukemia.
The subject of experiment [2] is RPMI-8226 leukemia.
In experiment [3] the test system is OVCAR-8 ovarian.
Experiment [4] concerns OVCAR-5 ovarian.
In experiment [5] the test system is OVCAR-4 ovarian.
Experiment [6] deals with SK-OV-3 ovarian.
Experiment [7] relates to IGROV1 ovarian.
Experiment [8] deals with HS 578T breast.
Experiment [9] concerns NCI/ADR-RES ovarian.

About 83,000 compounds went through this panel and 20% of them were active in at least one assay; those are over-represented in the sample as a whole.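 Single-concentration screen, 48 h exposure, 96-well plates. Endpoint: percent growth. Below 10 = active.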 Values without a mark were called inactive. Calls of active or inactive are those of the source.

On to `NS(=O)(=O)c1ccc(Nc2nc(N/N=C/c3ccc4c(c3)OCO4)nc(Nc3ccccc3)n2)cc1`, for which the growth was 20% in experiment [1]; 54.3% in experiment [2]; 49.7% in [3]; 90.8% in experiment [4]; 55.5% in experiment [5]; 65.7% in experiment [6]. The growth was 36.6% in [7], 52% in experiment [8] and 90.9% in [9].
Take `N#Cc1nc(-c2ccccc2)oc1N1CCC(C2(C(F)(F)F)N=N2)CC1`: the growth was 85.1% in [1]; 97.2% in experiment [2]; 97.6% in experiment [3]; 109% in experiment [4]; 96.4% in experiment [5]; 96.2% in experiment [6]. Moreover, the growth in experiment [7] is 108%; in [8], 96.7%; in [9], 102%.
On to `CSc1ccc(C(=NNS(=O)(=O)c2ccc(C)cc2)c2ccc(Cl)cc2)cc1`, for which the growth in [1] was 114%; in experiment [2] it was 97.8%; in [3], 99.5%; in experiment [4] it was 94.3%; in experiment [5] it was 102%; in [6], 111%. In addition, the growth in [7] is 96.8%; in experiment [8], 101%; in experiment [9] it was 98.2%.
With `CCCCCCNC(=O)Oc1ccc(/C(=C(/C)c2ccc(OC)cc2)c2ccc(OCCN3CCCCCC3)cc2)cc1`, the growth in experiment [1] was -6.81% (active); in [2], -2.43% (active); in experiment [3] it was 41.8%; in [4] it was 61.1%; in experiment [5], 47.1%; in experiment [6], 66.1%. In addition, the growth was 47% in [7], 9.93% (active) in experiment [8] and 48.2% in experiment [9].
Consider `Oc1ccc(-c2nc3ccc(/C(=N\N=C\c4ccc(Cl)cc4)c4ccccc4)cc3[nH]2)cc1`, for which the growth was 62.1% in experiment [1]; 33.9% in experiment [2]; 82.9% in [3]; 97.1% in experiment [4]; 58.1% in experiment [5]; 106% in experiment [6]. The growth is 89.9% in experiment [7], 98.3% in [8] and 93% in experiment [9].
On to `CC[C@H](CC[C@@H](C)[C@H]1CC[C@H]2[C@@H]3CC(=O)C4=CC(=O)/C(=C/c5ccc([N+](=O)[O-])cc5)C[C@]4(C)[C@H]3CC[C@]12C)C(C)C`, for which the growth in [1] was 84.3%; in experiment [2], 83.5%; in [3], 100%; in experiment [4] it was 105%; in experiment [5], 108%; in experiment [6], 124%. The growth in experiment [7] was 111%; in [8], 119%; in experiment [9], 106%.
In the case of `CC(C)(C)OC(=O)NCc1ccc(CNc2c([N+](=O)[O-])cnc3ccccc23)cc1`, the growth is 37.1% in experiment [1]; 43.6% in [2]; 63.4% in experiment [3]; 93.6% in experiment [4]; 54.8% in experiment [5]; 68% in experiment [6]. The growth in experiment [7] was 76.5%; in experiment [8], 76.9%; in experiment [9], 38.2%.
Turning to `CN1CCN(Cc2ccc(NC(=O)c3cncc(C#Cc4cnc5ccc(O[C@@H]6CCOC6)nn45)c3)cc2C(F)(F)F)CC1`, the growth in experiment [1] is -29.7% (active); in [2], -24.1% (active); in experiment [3], -60.1% (active); in experiment [4] it was -66% (active); in experiment [5], -73.7% (active); in experiment [6], -67.8% (active). In addition, the values for the growth in [7], in [8] and in [9] were -51.9% (active), -46.9% (active) and -34.5% (active), respectively.
